Experimental data reported in the OligoGym collection.

biological target: GALNT9; assay: pooled miR-30 sensor sort-seq; sequence = guide strand; settings: shRNA
Further: reference of the scale not given here.

Sequence | sensor-assay potency score (higher = more potent)
TAGTAGTCAATGTCGTTGTTGT | 0.0429
TTCGACATGGGGATGTTCCAGG | -0.845
TTACCAGACCACAAGGAGCTGC | -0.143
TTTGGACATCTCCACCTCCAGG | -1.41
TTGTAGACCCTCATCTCCGGGT | -0.631
TTTGTCGCTGTCCATGTCCTCC | -0.772
TGATGTGTGACTTAGGTCTTGG | 0.117
TTGTTGTAGGGCTTCCTGGTGC | 0.157
TTTCTCACCTCTCCGTACGTGA | -0.461

biological target: GALNTL4; assay: as above; settings: shRNA

Sequence | sensor-assay potency score (higher = more potent)
TTGTCATCATCATCCACGGTGG | -0.503
TTGACGTCCACCAGGCATCGGT | -0.813
TCGGTTGTCATCATCATCCACG | -0.664
TGGATCTGCTGACTGCTCGTGT | -0.605
TTCAGTTCCTCGTTACTGCTGT | 0.73
AATAGTTTGATATCATACCATC | -1.73
TACTCTTCTATCTCAAAGTTGT | -0.112
ATATTCGGTCAGCTTCTCCTTC | -0.121
TTTGTCTTCCTCCAGCTTCTTG | -1.15
TTGATATCATACCATCACCTAC | -1.18
TTCCTCCAGCTTCTTGTCGGGC | -1.36

biological target: GALT; assay: as above; settings: shRNA

Sequence | sensor-assay potency score (higher = more potent)
TTTGTTTTCAAAGATCTGCACC | -0.471
AAGCATTTCGTAGCCAACCATG | -1.22
TTCCTGAGTAGCTCCTGGCGGC | -0.283
AAGAGCTTCTTCATGATGGAGG | -0.296
TAGCAGGGGCTCTCCATGCTGA | -0.945
TAGATCATCACGCTCAGCAGGG | -0.0859
TACTAACCAGTGCTCACTGGTT | -0.859
TTGCCCGGAAGGTTGCTGCTGC | -0.354
TAATTCAGCAAGACTGTTGAAA | 0.0574
TGAATTTCCGGACAGTGGCAGA | -0.779
TATCTGGCAGGAAACTGCTGGC | -0.854
ATATCTGGCAGGAAACTGCTGG | -0.342
TTCACCTCTCCGTTGGCTCGGA | -0.467
AAAGAGGTTGTCATACTTGGTC | -0.351
TTGGTCAAGAGCTTCTTCATGA | -0.31
TAGCCAACCATGAATTTCCGGA | -0.189
TTTTCAAAGATCTGCACCCAAG | -1.61
TTGTCAAACAGGAAGGTGCTAT | -0.0645
ATACTTGGTCAAGAGCTTCTTC | -0.165
AAGGGGACCAGTACTAACCAGT | -0.813
